# An excerpt weighted towards active compounds, which were near 7.8% of everything screened.
# Vaccinia Venus: qHTS for Stage-Specific Inhibitors of Vaccinia Orthopoxvirus: Venus Reporter Primary qHTS; hit rate 0.46% among 330,000; Potency, µM (titrated, usually from 36.5 µM), without a hit: top-dose activity change, negative = inhibition, usual class: inhibitors; AID 720580, 2013; Vaccinia virus Venus reporter expression, fluorescence; calls by dose curve; tested in A549 cells; further: potency means the concentration at half of the fitted maximal effect; nearly all actives have a fitted effect of over 30% in size
# Vaccinia mCherry: qHTS for Stage-Specific Inhibitors of Vaccinia Orthopoxvirus: mCherry Reporter Primary qHTS. Potency, µM (top dose mostly 36.5 µM), for the others: at the top dose activity change, negative = inhibition, usual class: inhibitors. hit rate 0.63% among 310,000. Vaccinia virus mCherry reporter infection, fluorescence. AID 720579, 2013; calls by dose curve; tested in A549 cells; further: potency means the concentration at half of the fitted maximal effect; nearly all actives have a fitted effect of over 35% in size
# HCV inhibitor: qHTS Assay for Inhibitors of Hepatitis C Virus (HCV); Huh7.5.1 HCVcc-Cre infection, luciferase reporter, 44 h; Potency, µM (doses to about 41.8 µM), for inactives: at the top dose activity change, negative = inhibition, usual class: inhibitors; hit rate 3.4% among 340,000; active means well fitted inhibition curve with a large enough effect; inconclusive means small, poorly fitted or top-dose-only effect, or another doubt; inactive means no such curve, though single readings can be large or run the other way; further: potency means the concentration at half of the fitted maximal effect
#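 Whole-lifecycle infectious HCVcc-Cre system; cells 1,000/well, compound then virus (~0.5 moi) added 4 h after plating, 44 h culture. Luciferase read 15 sec following 15 min substrate incubation, room temp.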
# MARV entry inh: qHTS for inhibitors of binding or entry into cells for Marburg Virus. Marburg virus pseudotyped entry inhibition, cell reporter. Potency, µM (titrated, usually from 37.8 µM), without a hit: at the highest dose activity change, negative = inhibition, most hits filed as inhibitors. hit rate 1.8% among 300,000. AID 540276, 2011; calls by dose curve; tested in HEK293 cells; further: potency means the concentration at half of the fitted maximal effect
# HCMV antiviral: qHTS Assay for inhibitors of the human cytomegalovirus (HCMV); HFF cells, HCMV-luciferase reporter, 72 h; stronger effect = lower value; activity change, negative = inhibition, % at 57.5 µM; hit rate 4.5% among 410,000; in the data active means activity change below about -60%; inconclusive means no clear call, values can overlap the other calls; inactive means above about -39%
#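 Compounds were evaluated in HFFs infected with an HCMV luciferase reporter virus (MOI 1 PFU/cell). Luciferase in lysates collected 72 h post infection served as the replication measure.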
# Lassa entry inh: qHTS for Inhibitors of binding or entry into cells for Lassa Virus; Potency, µM (titrated, usually from 37.9 µM), for inactives: at the top dose activity change, negative = inhibition, usual class: inhibitors; Lassa virus pseudotype entry inhibition, cell reporter; hit rate 1.2% among 300,000; AID 540256, 2011; calls by dose curve; tested in HEK293 cells; further: potency means the concentration at half of the fitted maximal effect; nearly all actives have a fitted effect of over 50% in size
# The depositor's hits bear a star; i = inactive; ? = inconclusive; . = no result given; + = active, no number; [ ] = remark or other dose. On the % scale 0 is the no-effect control and ±100 the full control effect.
SMILES,Vaccinia Venus,Vaccinia mCherry,HCV inhibitor,MARV entry inh,HCMV antiviral,Lassa entry inh
Cc1ccc(CNC(=O)C(C)n2c(=O)cc(-c3ccccc3)c3c(C)nn(C)c32)cc1 (stereo not given),11.2%,-2.2%,.,.,-9.7,-6.0%[46.1 µM]
CCc1cc(C(=O)N2CCCC(N3CCN(c4cccc(C(F)(F)F)c4)CC3)C2)n(C)n1 (stereo not given),.,.,10µM*,.,?,.
Cc1ccc(-c2nc(=Nc3ccccc3)sn2-c2ccccc2)cc1,?,14.1µM*,.,.,.,.
COc1ccc(NC(=O)CN(C)C(=O)c2cc3c(s2)CCC(C)C3)cc1 (stereo not given),-18.3%,-16.8%,-7.9%,6.1%,22.3,5.3%
Cc1ccc2c(c1)N(C(=O)CCC(=O)Nc1ccccc1Br)CC(C)O2 (stereo not given),1.0%,18.3%,-19.7%,.,?,.
O=C1C2C3c4ccccc4C(c4ccccc43)[C@@H]2C(=O)N1c1cccnc1 (stereo not given in full),-3.9%,-13.2%,8.4%,?,-28.2,1.4%
NC[C@H](O)c1cc(O)c(O)cc1F,.,.,.,-5.6%,.,.
CC(C)C[C@H](NC(=O)[C@H](CCC(N)=O)NC(=O)[C@H](CCCCN)NC(=O)[C@H](CCC(N)=O)NC(=O)[C@@H](N)CCC(=O)O)C(=O)N[C@@H](CCC(N)=O)C(=O)O,-6.5%[3.33 µM],-16.5%[3.33 µM],.,.,.,.
CCN(CC)CCn1c2ccccc2c2cnc(N=CN(C)C)c(C#N)c21,?,.,?,?,-94.2*,?
CC(=O)N1CCc2c(sc(NC(=O)CSc3ccccc3)c2-c2nc3ccccc3s2)C1,-2.6%[7.34 µM],-1.2%[7.34 µM],.,.,-97.0*,-18.3%[46.1 µM]
CCN1CCN(c2cc(C)c3cc(NC(=O)c4cc(Br)ccc4Cl)ccc3n2)CC1,-22.5%,-20.5%,.,?,-72.2*,?
COc1ccc(CCNC(=O)CS(=O)Cc2nc(-c3ccc(C)cc3)oc2C)c(OC)c1 (stereo not given),-14.4%,-4.3%,.,.,0.4,-1.3%[46.1 µM]
O=C(NC1CCS(=O)(=O)C1)c1ccc(-c2ccc(Br)cc2)o1 (stereo not given),-22.1%,-11.3%,11.2µM*,7.1%,-13.2,-11.1%
Cn1ccc2c(-c3ccc(F)cc3)cc3c(c21)C1CCC3O1 (stereo not given),.,.,.,.,.,0.5%[46.1 µM]
COc1ccc(CCNC(=O)C(=O)NCC2CCCN2S(=O)(=O)c2cc(C)ccc2C)cc1 (stereo not given),-26.9%,?,?,?,-7.1,11.2µM*
CCc1ccc(S(=O)(=O)Nc2cc(SCC(=O)O)c(O)c3ccccc23)cc1,.,.,?,?,63.4,?
[O-][n+]1c2c(c3c4non(O)c4ccc31)CCCC2,-1.7%,-3.7%,-23.3%,2.5%,-97.1*,-3.6%
CCOC(=O)c1cnc2ccc(OCC)cc2c1N1CCN(C)CC1,-15.7%,.,?,?,13.9,-3.7%
S=C(NCCc1ccccc1)Nc1cnc2ccccc2c1,.,.,6.3%,.,-63.2*,.
ClC1=C(Cl)[C@]2(Cl)[C@@H]3[C@H]4C[C@H]([C@@H]5O[C@H]45)[C@@H]3[C@@]1(Cl)C2(Cl)Cl,0.0%,i,.,.,.,.
Cc1ccc(-c2nnc(Nc3ccc(O)cc3)c3ccccc23)cc1S(=O)(=O)N1CCN(C)CC1,-29.1%,?,.,-12.4%[46.1 µM],-65.6*,1.7%[46.1 µM]
Cc1cc(C(=O)NCC2CCC3(CCN(Cc4ccccc4C)CC3)O2)n(C)n1 (stereo not given),-11.4%,-4.2%,.,.,.,.
S=C(NCCc1ccccn1)Nc1ccc(Cl)cc1,-7.6%,-23.2%,-17.5%,?,-77.9*,8.9%
CCN(CC)C(=O)c1ccc(-c2nnc(Nc3ccc(O)cc3)c3ccccc23)cc1,.,.,-25.8%,.,-74.5*,.
CCCCCn1c(=O)c(C(=O)NCc2ccncc2)c(O)c2ccccc21,?,?,?,?,-87.6*,?
SMILES,Vaccinia Venus,Vaccinia mCherry,HCV inhibitor,MARV entry inh,HCMV antiviral,Lassa entry inh
CCCCCCCCCCCCCCCC[N+](C)(C)CC,-8.4%,-14.2%,?,.,-96.0*,.
Cc1ccc(CSc2nc(-c3ccccc3C)nc3c2Cc2c(CO)cnc(C)c2O3)cc1,?,?,.,.,-29.8,6.4%[46.1 µM]
Cc1c(C(=O)N2CC3CCC2C3)sc2ncnc(NCc3ccco3)c12 (stereo not given),-17.4%,-1.8%,.,.,.,.
C#CCSc1nsc(SCC#C)c1C#N,0.0%,-2.0%,11.2µM*,1.4%,-17.4,-14.8%
O=C(Nc1ccc(Cl)c(Cl)c1)N1CCC(c2ccccc2)C1 (stereo not given),-8.6%,-2.3%,.,.,71.3,?
CNC(=O)COc1ccccc1C(=O)Nc1ccc2c(c1)oc1ccccc12,.,.,?,20.6µM*,-68.8*,?
CCCCCn1c(=O)c(C(=O)NCc2ccccc2Cl)c(O)c2ccccc21,.,.,6.3%,.,-73.7*,.
O=S(=O)(Nc1ccc2c(c1)nc1n2CCN(Cc2ccccc2)C1)c1ccc(Cl)cc1,.,.,11.2µM*,-3.2%,44.9,-17.7%
CC(C)CCn1c(=O)c2sccc2n2c(CCCC(=O)NC(C)c3ccccc3)nnc12 (stereo not given),-11.0%,-18.8%,.,.,-33.3,2.0%[46.1 µM]
O=C(Nc1ccccc1)N(Cc1c[nH]c2ccccc12)C1CCCCCC1,-23.0%,?,.,4.5%[46.1 µM],30.8,-4.9%[46.1 µM]
Cc1cccc(N2CCN(c3nc4ccccc4c4nc(-c5ccccc5)nn34)CC2)c1C,-0.5%,-19.3%,.,4.4%[46.1 µM],10.0,.
COc1ccc(C)cc1NC(=O)Cn1c(=O)n(Cc2nc(C)no2)c(=O)c2ccccc21,-4.9%,-19.8%,.,.,-9.3,28.4%[46.1 µM]
Cc1c(C(=O)OCCOc2ccccc2)[nH]c2c1C(=O)CC(c1ccccc1Cl)C2 (stereo not given),-29.4%[7.34 µM],?,.,?,-85.6*,-11.6%[46.1 µM]
CN(C)CCCNCC(=O)Nc1ccc(Cl)cc1C(=O)c1ccccc1,-9.5%,-8.3%,?,11.2µM*,-3.6,-19.2%[46.1 µM]
CCCCC(=O)Nc1sc2c(c1-c1nc3ccccc3s1)CCN(C(C)=O)C2,.,.,?,-5.1%,.,.
CCOc1ccc(C(=O)Nc2cccc(-c3nc4cc(Cl)cc(Cl)c4o3)c2)cc1,0.2%,-4.0%,.,.,29.3,-4.3%[46.1 µM]
CCOC(=O)c1c(C)[nH]c(CCC(=O)NCc2cc(Br)ccc2OC)c1C,-3.4%,-8.2%,.,.,9.8,-17.9%[46.1 µM]
COc1ccc(CN2C(=O)N(c3ccc(C)cc3)C(=O)C2CC(=O)Nc2ccccc2)cc1OC (stereo not given),-5.6%,-8.3%,.,-3.5%[46.1 µM],20.0,-13.8%[46.1 µM]
Cc1ccnc2c(N3C(=O)C4C5c6ccccc6C(c6ccccc65)C4C3=O)cccc12 (stereo not given),.,.,?,?,?,20.6µM*
CCN(CC)C1CCN(C(=O)c2ccc(OC3CCN(CCc4ccccc4)CC3)cc2)C1 (stereo not given),.,.,7.08µM*,.,-14.4,.
CCOCCOC(=O)c1[nH]c2c(c1C)C(=O)CC(c1cccs1)C2 (stereo not given),?,-6.6%,16.9%,?,-81.3*,?

# Assay outcomes (PubChem)
